Test results as given in PubChem BioAssay (NCI).
Compounds without any hit were thinned out: in the full panel of roughly 83,000, 20% have a hit.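 Cells were grown in 96-well plates and exposed to the test compound at a single concentration for 48 hours; results are reported as percent growth, with values below 10 considered active.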 A number with no mark means an inactive call. Active and inactive are the calls of the source.

Experiments:
Test in all cases: NCI-60 one-dose screen, 48 h (100 = growth as untreated, 0 = no growth, -100 = all killed)
Details in all cases: 10 µM unless noted
HCT-15 colon = system: HCT-15 colon
HT29 colon = system: HT29 colon
SNB-75 CNS = system: SNB-75 CNS
SNB-19 CNS = system: SNB-19 CNS
U251 CNS = system: U251 CNS
PC-3 prostate = system: PC-3 prostate
SK-MEL-5 melanoma = system: SK-MEL-5 melanoma
UACC-62 melanoma = system: UACC-62 melanoma
LOX IMVI melanoma = system: LOX IMVI melanoma
SK-MEL-28 melanoma = system: SK-MEL-28 melanoma
SK-MEL-2 melanoma = system: SK-MEL-2 melanoma
EKVX NSCLC = system: EKVX NSCLC
SN12C renal = system: SN12C renal
UO-31 renal = system: UO-31 renal
TK-10 renal = system: TK-10 renal
ACHN renal = system: ACHN renal
CAKI-1 renal = system: CAKI-1 renal
A498 renal = system: A498 renal
CCRF-CEM leukemia = system: CCRF-CEM leukemia
MOLT-4 leukemia = system: MOLT-4 leukemia

Row | Structure (SMILES) | growth (HCT-15 colon) | growth (HT29 colon) | growth (SNB-75 CNS) | growth (SNB-19 CNS) | growth (U251 CNS) | growth (PC-3 prostate) | growth (SK-MEL-5 melanoma) | growth (UACC-62 melanoma) | growth (LOX IMVI melanoma) | growth (SK-MEL-28 melanoma) | growth (SK-MEL-2 melanoma) | growth (EKVX NSCLC) | growth (SN12C renal) | growth (UO-31 renal) | growth (TK-10 renal) | growth (ACHN renal) | growth (CAKI-1 renal) | growth (A498 renal) | growth (CCRF-CEM leukemia) | growth (MOLT-4 leukemia)
1 | C=C(C)[C@@H]1CC[C@]2(C)[C@H](CC[C@@H]3[C@@H]([C@@](C)(O)CCC=C(C)C)CC[C@]32C)[C@@]1(C)CCC(=O)N1CCN(C)CC1 | -92.8% [100 µM] (active) | -70.8% [100 µM] (active) | -92.5% [100 µM] (active) | -95.3% [100 µM] (active) | -78.6% [100 µM] (active) | -61.8% [100 µM] (active) | -99.1% [100 µM] (active) | -95.2% [100 µM] (active) | -100% [100 µM] (active) | -92.1% [100 µM] (active) | -88.5% [100 µM] (active) | -66.4% [100 µM] (active) | -95.6% [100 µM] (active) | -100% [100 µM] (active) | -79.3% [100 µM] (active) | -100% [100 µM] (active) | -90.7% [100 µM] (active) | -96% [100 µM] (active) | -27.6% [100 µM] (active) | –
2 | CC(=O)n1cc(C=O)c2ccccc21 | 106% | 97.7% | 81.7% | 100% | 86.3% | 93.5% | 97.2% | 94.2% | 93.8% | 105% | 97.9% | 109% | 97.7% | 72% | 100% | 106% | 100% | 113% | 80.9% | 91%
3 | Cc1ccc(Cn2c(O)c(N=NC(=O)c3ccc(S(N)(=O)=O)cc3)c3ccccc32)cc1 | 106% | 111% | 92.4% | 100% | 97.8% | 94.5% | 98.5% | 86.7% | 103% | 106% | 109% | 103% | 96.9% | 73% | 106% | 93.3% | 92.9% | 86.8% | 106% | –
4 | c1ccc(-c2nc(N3CCCNCC3)c3nc(-c4ccccc4)oc3n2)cc1 | -80.4% (active) | -63.4% (active) | 53.1% | 70.4% | -90.9% (active) | -27.3% (active) | 55.6% | -77.8% (active) | -95.7% (active) | 83.7% | 102% | 62.8% | -22.5% (active) | 51.1% | -47.3% (active) | -53.5% (active) | 40.1% | 69.9% | 12.7% | –
5 | CCCCCCSc1ncnc2nc[nH]c12 | 90.8% | 103% | 91.2% | 86.2% | 90.1% | 85.2% | 94% | 77% | 80.1% | 101% | 105% | 83.6% | 92.4% | 64.7% | 103% | 96.8% | 95.9% | 95.2% | 101% | –
6 | NNC(=O)c1ccc(C(=O)NN)cc1 | 112% | 97.9% | 113% | 103% | 93.2% | 114% | 108% | 97.6% | 102% | 114% | 122% | 101% | 109% | 87.1% | 105% | 111% | 105% | 70.2% | 94.4% | –
7 | C=C(C)[C@@H]1CC[C@]2(C)[C@H](C(=O)C=C3[C@@H]4C[C@](C)(C(=O)N5CCN(C)CC5)CC[C@]4(C)CC[C@]32C)[C@@]1(C)CCC#N | -88.2% [100 µM] (active) | -53.2% [100 µM] (active) | -92.2% [100 µM] (active) | -95.8% [100 µM] (active) | -76.7% [100 µM] (active) | -65.9% [100 µM] (active) | -94.6% [100 µM] (active) | -88.9% [100 µM] (active) | -93.6% [100 µM] (active) | -90.1% [100 µM] (active) | -78.6% [100 µM] (active) | -20.8% [100 µM] (active) | -86.9% [100 µM] (active) | -100% [100 µM] (active) | -87.8% [100 µM] (active) | -93.7% [100 µM] (active) | -96.2% [100 µM] (active) | -73.7% [100 µM] (active) | -34% [100 µM] (active) | –
